Data on 71 compounds can be found in ChEMBL document CHEMBL4513216, “Probing the Open Global Health Chemical Diversity Library for Multistage-Active Starting Points for Next-Generation Antimalarials” (ACS Infect Dis, 2020).

Among all 69,000 compounds or so, about 8,600 (12%) showed an effect of 50% or more. The sample holds strong results, similar compounds and a random draw of the others, so the mix is not that of the screen.

In this assay the test system is Plasmodium berghei. Kind of assay: Screen against P. berghei liver stage (PbLuc), transformed with Luciferase, at 10uM. It counts as functional, HepG2. The following applies: tested at 10 uM.
With `CC(C)C1CCCN1C(=O)Nc1ccc(=O)n(C)c1` (stereo unspecified), the INHIBITION is -22.1%.
For `O=C(CCc1nc(C2CC2)no1)c1ccc(F)c(F)c1`, the INHIBITION is given as -2.43%.
On to `O=C(NC1CCC(O)CC1)c1ccc2nc(-c3ccccc3)cn2c1` (stereo unspecified), for which the INHIBITION worked out at -25.1%.
`O=C(c1cnccn1)N1C[C@@H]2CCN(c3cnccn3)C[C@@H]2C1`: the INHIBITION is on record as 35.8%.
`COCCN1CCN(Cc2cccnc2)[C@H]2CS(=O)(=O)C[C@H]21`: the INHIBITION came to 43%.
The figure for `Cc1nc(CN(C)C2CCN(CCc3ccccn3)C2)no1` (stereo unspecified) is -41.6%.
Turning to `COc1ncccc1C(=O)N1CCc2c(ncnc2N2CCOCC2)C1`, the INHIBITION is -102%.
Consider `CCOC1COC2(CCN(Cc3cccnc3OC)CC2)C1` (stereo unspecified), for which the INHIBITION was determined as 18.6%.
Regarding `CC(C)C(NCc1ccc(Cn2cncn2)cc1)c1ccccc1` (stereo unspecified), the INHIBITION is recorded as -1.33%.
Turning to `OCCn1cc(CN2CCN(CCOc3ccc(F)cc3)CC2)cn1`, the INHIBITION stood at 39.5%.
Next, `O=C(c1cccc(F)c1)N(CCCO)S(=O)(=O)c1cccs1`: -38.8%; `CNC(=O)c1ccc2c(OC)n(C)nc2c1`: 20.7%.
Regarding `Cc1nc(CN(C)C2CCN(CCCOc3ccccc3C)C2)no1` (stereo unspecified), the INHIBITION worked out at 27.4%.
The figure for `CN(Cc1ccc(N(C)C)cc1)C(=O)CSc1ccc(Br)cc1` is 79.1%.
With `CC(C)NC(=O)C1CN(Cc2ccc(F)cc2)CC12CCOCC2` (stereo unspecified), the INHIBITION is listed as -15.7%.
For `Cc1cnn(C2CCCN(C(=O)c3ccc4c(c3)CCC4)C2)c1` (stereo unspecified), the INHIBITION is 40.2%.
For the compound `O=C(CCc1ccccc1)NCC1CCN(Cc2ccsc2)CC1`, the INHIBITION is -11.8%.
As for `Cc1cccc(CN2CCC(n3cc(CCO)nn3)CC2)c1C`, the INHIBITION is 53.3%.
In the case of `CC(C)N(Cc1ccc(C(=O)O)o1)C(C)C`, the INHIBITION is 69.6%.
With `CC(C)CC(=O)N1CC[C@H]2N(C)CC[C@@]2(C(=O)Nc2ccccc2)CC1`, the INHIBITION was 42.5%.
The figure for `NS(=O)(=O)c1ccc(NCc2ccccc2F)cc1C(F)(F)F` is 82.3%.
As to `CCc1n[nH]c(C2CN(C(=O)c3nc(C)ncc3Cl)CCO2)n1` (stereo unspecified), the INHIBITION was 37.5%.
Consider `CCCC(C)CS(=O)(=O)NCc1cccnc1N(C)C` (stereo unspecified), for which the INHIBITION was -33.9%.
As to `Cc1cc(C[C@@H]2CCC[C@H]2NCc2ccc(C(F)(F)F)cc2)on1`, the INHIBITION was 41.2%.
Regarding `CCOc1cccc(C(=O)N(CCC#N)Cc2ccccn2)c1`, the INHIBITION turned out to be 51.7%.
As to `c1cnn(CCCO[C@@H]2CC[C@H]3[C@H]2OCCN3CC2CC2)c1`, the INHIBITION is 53%.
The figure for `COCCOCCSc1nnc(Cc2ccccc2F)o1` is 6.88%.
For `CCCN1CCCN(c2ncccc2C(=O)N2CCCCC2)CC1`, the INHIBITION is reported as 25.1%.
On to `Cc1c[nH]nc1C1CCN(c2cnccn2)C1` (stereo unspecified), for which the INHIBITION is 9.745%.
As for `CN(C)C(=O)COC[C@@]12CCC[C@@H]1CN(C1CCCC1)C2`, the INHIBITION is -25.7%.
As for `c1cnc(NCc2nnn3c2CN(CC2CC2)CCC3)nc1`, the INHIBITION was found to be 10.6%.
Next, `c1ccc(Oc2nccnc2C2CCN(C3CCOCC3)CC2)cc1`: -38.3%.
For the compound `Fc1cccc(C(NCc2ncc[nH]2)c2ccccc2)c1` (stereo unspecified), the INHIBITION is 78.2%.
Turning to `CN(Cc1ccco1)C(=O)CN1CCOC(Cn2cncn2)C1` (stereo unspecified), the INHIBITION is on record as -0.219%.
In the case of `COc1ccc(C(=O)Nc2ccccc2C(C)C)c(OC)n1`, the INHIBITION worked out at -17.2%.
As to `CCOCC(=O)N1CCC2(CC1)COCCN2CCN(C)C`, the INHIBITION is reported as -3.33%.
On to `Cc1cnc(N2C[C@@H]3[C@@H](C2)OCC(=O)N3CC(C)C)nc1`, for which the INHIBITION was 40.8%.
Next, `O=C(c1ccn(-c2cccc(Cl)c2)n1)N1CCN(CCO)CC1`: -12.2%; `Cc1cc2c(=O)n(CC(=O)N3CCn4cccc4C3C(C)C)cnc2s1` (stereo unspecified): 3.4%.
Next, `COCCCN(Cc1ccncc1)C(=O)CSc1ccc(F)cc1`: 25.8%.
Regarding `CCN(C(C)=O)C(c1ccc(Cl)cc1)c1ccccn1` (stereo unspecified), the INHIBITION was determined as 33.7%.
With `CC(=O)Nc1ncc(S(=O)(=O)Nc2cccc(O)c2)s1`, the INHIBITION is on record as 13.5%.
In the case of `CCCSCC(=O)N1CCCC(c2nccn2Cc2ccncc2)C1` (stereo unspecified), the INHIBITION worked out at 25%.
Consider `O=C(c1ccnnc1)N1CC[C@H](OCC2CC2)[C@@H]1Cc1ccncc1`, for which the INHIBITION worked out at 66.2%.
As to `Cc1ccccc1CN(CCN(C)C)Cc1ncc[nH]1`, the INHIBITION was 3.96%.
As to `CN(C)C1COC2(CCN(Cc3ccc4c(c3)OCO4)CC2)C1` (stereo unspecified), the INHIBITION is reported as -50.4%.
The figure for `O=C(O)c1cccc(CN2CCCC(Cc3ccn[nH]3)C2)c1` (stereo unspecified) is -0.05%.
Consider `Cc1n[nH]c(C)c1CN1CCC(c2cc(C(C)C)n[nH]2)CC1`, for which the INHIBITION came out at 13.9%.
Next, `c1cnc(NC2COC3(CCN(Cc4cc[nH]n4)CC3)C2)nc1` (stereo unspecified): 26.3%; `COCCn1ccnc1C1CCCN(C(=O)CSc2nnc(C)o2)C1` (stereo unspecified): 20.9%; `COc1ccc(Cn2ccnc2)cc1F`: -20.7%.
Turning to `CCc1cc(NCC(O)CN2CCCC2)ncn1` (stereo unspecified), the INHIBITION was 18.5%.
`C=c1ncsc1=C1NN=C(C2CCCN2C(=O)CCn2cccn2)O1` (stereo unspecified): the INHIBITION is 16.575%.
For `CN(Cc1ccco1)Cc1ccccc1CNC(=O)c1cnccn1`, the INHIBITION is reported as 63.3%.
`OC[C@H]1CN(C2Cc3ccccc3C2)C[C@H]1CN1CCC(O)CC1`: the INHIBITION is listed as 29.4%.
Consider `CC(=O)NCCC(=O)NCc1cccnc1-n1cnc2ccccc21`, for which the INHIBITION came to 60.1%.
The figure for `O=C1Nc2ccccc2CN(CC2CC2)C12CCNC2` (stereo unspecified) is 46.6%; for `Cc1cc(NC(=O)CCn2nc(C)c3ccccc32)n(C(C)C)n1` it is 59%.
Next, `Cc1ncccc1Oc1nccnc1C1CCN(S(C)(=O)=O)CC1`: 32.3%.
Take `c1ccc(COCCN2CCc3[nH]cnc3C2c2ccoc2)cc1` (stereo unspecified): the INHIBITION is on record as 9.63%.
Regarding `CC(C)(C)NC(=O)CCn1ncc2c(Cl)cccc21`, the INHIBITION was 47.4%.
On to `CCN1CC2(CC1=O)CN(Cc1ccc(C)o1)CCN(C(=O)C(C)C)C2` (stereo unspecified), for which the INHIBITION is listed as 42.5%.
Consider `CC(C)(C)c1nc(CN2CCN(C(=O)c3cnccn3)CC2)cs1`, for which the INHIBITION is 20.8%.
On to `Cc1ccc(CNC2CCN(CCc3ccncc3)CC2)cc1C`, for which the INHIBITION turned out to be 15.1%.
The figure for `COc1ccc2c(c1)NC(C1CCN(C(=O)C(C)C)CC1)NS2(=O)=O` (stereo unspecified) is -12.3%; for `CCc1nc(C(=O)N2CCCCC2)nn1-c1ccccc1Cl` it is 12.7%; for `CC(=O)NCC(=O)N1CCN(Cc2cccnc2)c2ncccc2C1` it is -14%.
For `CC(C)C(=O)N1CCC2(CCCN(CCOc3ccccc3)C2)C1` (stereo unspecified), the INHIBITION is -4.27%.
As to `O=C(c1ccc(Cl)cc1)N1CCn2c(nn(-c3cccc(Cl)c3)c2=O)C1`, the INHIBITION was 54%.
Regarding `COc1ccc(Cc2noc(C3=NN(C)C(=O)CC3)n2)cc1OC`, the INHIBITION is on record as 53.8%.
As to `CCN1CCC(NC(=O)CN2CCCC2Cn2cccn2)CC1` (stereo unspecified), the INHIBITION is 19%.
